In the library only some 2.8% were active in any assay of this set; here they are far more common.
ATXN2 expr inh: Primary qHTS for Inhibitors of ATXN expression; HEK-293 ATXN2-luciferase reporter, luminescence, 24 h; Potency, µM (top dose mostly 57 µM), for the others: top-dose activity change, negative = inhibition, actives largely listed as inhibitors; hit rate 0.72% among 360,000; AID 1745845, 2022; also: potency is read from the fitted curve at half-maximal effect; % is scaled to controls: 0 for no effect and ±100 for the full control effect; nearly all actives have a fitted effect of over 55% in size
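qHTS (up to 57 uM final) was run with 24 h compound exposure of reporter cells at 37 °C. Each well was multiplexed: SteadyGlo luminescence measured ATXN2-luciferase expression after a fluorogenic Gly-Phe-AFC viability readout (25 uM final).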
Six1-Eya2 blk: qHTS Assay for Inhibitors of the Six1/Eya2 Interaction; AlphaScreen GST-Six1/His-Eya2 binding, biochemical; active compounds read low; activity change, % (test concentration not listed); hit rate 0.56% among 360,000; AID 651725, 2012; in the data active = activity change below about -65%; inconclusive = mostly about -30% to -63%; also: % is scaled to controls: 0 for no effect and ±100 for the full control effect
Target sequence (O00167 whole entry, looked up): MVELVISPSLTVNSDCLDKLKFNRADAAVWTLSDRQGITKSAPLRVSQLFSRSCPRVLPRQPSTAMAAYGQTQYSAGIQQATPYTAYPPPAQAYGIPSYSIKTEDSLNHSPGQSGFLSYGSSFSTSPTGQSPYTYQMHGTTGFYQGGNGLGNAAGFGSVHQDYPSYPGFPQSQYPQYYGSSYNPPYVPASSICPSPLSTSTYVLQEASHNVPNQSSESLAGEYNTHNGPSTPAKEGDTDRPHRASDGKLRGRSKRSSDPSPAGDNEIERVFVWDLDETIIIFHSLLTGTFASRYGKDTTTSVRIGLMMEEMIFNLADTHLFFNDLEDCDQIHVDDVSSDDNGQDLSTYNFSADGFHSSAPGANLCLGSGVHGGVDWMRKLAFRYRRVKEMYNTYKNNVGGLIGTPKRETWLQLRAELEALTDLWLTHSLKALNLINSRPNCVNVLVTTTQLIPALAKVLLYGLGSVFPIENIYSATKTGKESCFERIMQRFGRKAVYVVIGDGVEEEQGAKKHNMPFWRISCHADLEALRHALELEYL
Target sequence (Q15475 whole entry, looked up): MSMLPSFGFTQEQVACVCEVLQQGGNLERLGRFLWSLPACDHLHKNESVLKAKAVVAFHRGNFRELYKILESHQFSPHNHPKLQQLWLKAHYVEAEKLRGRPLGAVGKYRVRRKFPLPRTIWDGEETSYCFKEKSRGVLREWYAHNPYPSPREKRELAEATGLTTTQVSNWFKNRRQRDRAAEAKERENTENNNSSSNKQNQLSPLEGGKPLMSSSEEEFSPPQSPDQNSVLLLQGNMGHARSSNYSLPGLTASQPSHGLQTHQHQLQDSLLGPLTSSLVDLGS
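Compounds are tested against tagged Six1 and Eya2 proteins bridged by glutathione donor and nickel acceptor beads; after a one-hour incubation at 37 °C without light, AlphaScreen emission is recorded.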
HepG2 tox: qHTS for Inhibitors of TGF-b: Cytotox Counterscreen; AID 588856, 2011; HepG2 CAGA-GFP viability, ATP luminescence, 18 h; hit rate 0.76% among 410,000; Potency, µM (titrated, usually from 46.1 µM), for the others: at the highest dose activity change, negative = cytotoxicity, actives largely listed as cytotoxic; also: potency is read from the fitted curve at half-maximal effect
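CellTiter-Glo luminescence gave cytotoxicity after 18 hours at 37 degrees C. The cells were HepG2 CAGA-GFP in 1% FBS DMEM, stimulated with 500 pg/mL TGF-beta after compound addition. %Activity was normalised to no-cell wells (complete cell-killing) and DMSO (no toxicity), and curves were fitted and classified.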
CtBP-E1A blk: qHTS Assay for Inhibitors of the CtBP/E1A Interaction. activity change, % (test concentration not listed). AID 651724, 2012. AlphaScreen GST-E1A/His-CtBP binding, 1536-well; active compounds read low. CtBP / adenovirus E1A interaction (AlphaScreen). hit rate 0.49% among 340,000; in the data active = activity change below about -65%; inconclusive = mostly about -30% to -63%; also: % is scaled to controls: 0 for no effect and ±100 for the full control effect
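Protein mix (5X: 125 nM each GST-E1A, His-CtBP) was incubated with pinned compound 2 h at 37 deg C in dark, in 50 mM Tris pH 8.0 buffer with 300 mM NaCl. Glutathione donor and nickel acceptor beads followed; AlphaScreen signal read after 1 h.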
TGFb inhibitor: qHTS for Inhibitors of TGF-b. Potency, µM (top dose mostly 46.1 µM), without a hit: top-dose activity, negative = inhibition, hits mostly inhibitors. hit rate 1.2% among 410,000. HepG2 CAGA-GFP TGF-b/SMAD3 reporter, GFP fluorescence, 18 h; TGF-beta stimulated, 500 pg/mL final; also: potency is read from the fitted curve at half-maximal effect; % is scaled to controls: 0 for no effect and ±100 for the full control effect; nearly all actives have a fitted effect of over 65% in size
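Smad-responsive CAGA-GFP expression was quantified in HEPG2 cells exposed to compounds and 500 pg/mL final TGF-beta for 18 h at 37 degrees C; unstimulated wells defined full inhibition.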
S2 tox: Viability Counterscreen for Primary qHTS for Inhibitors of ATXN expression; S2 cells (HEK-293 line with an ATXN2-luciferase reporter) viability, CellTiter-Fluor protease fluorescence, 24 h; Potency, µM (titrated, usually from 56.7 µM), actives largely listed as cytotoxic; hit rate 0.49% among 400,000; AID 651635, 2014; also: potency is read from the fitted curve at half-maximal effect; nearly all actives have a fitted effect of over 40% in size
Active calls of the source: *; i = inactive; ? = inconclusive; · = no result shown. Unless noted, calls follow the shape of the dose curve; as a rule, active = well fitted curve in the direction sought with a large enough effect; inconclusive = small, poorly fitted or top-dose-only effect, or another doubt; inactive = no such curve, though single readings can be large; an effect the other way counts as inactive or inconclusive.

SMILES | ATXN2 expr inh | Six1-Eya2 blk | HepG2 tox | CtBP-E1A blk | TGFb inhibitor | S2 tox
CN(C)c1ccc(N=Nc2ccccc2C(=O)OCC(=O)N(C)c2ccccc2)cc1 | 28% | -67* | -4% | -66* | -16% | ?
Cc1ccc(Oc2ccc(C(F)(F)F)cc2[N+](=O)[O-])c([N+](=O)[O-])n1 | 53% | -9 | 22µM* | -4 | 15% | ?
COCCOC(=O)N1CCN(/[N+]([O-])=N/Oc2ccc([N+](=O)[O-])cc2[N+](=O)[O-])CC1 | · | · | -98% | · | ? | ·
CCOc1ccc(C)cc1-n1nc2ccccc2n1 | ? | 18 | 0% | 14 | 13% | i
COc1ccc(Nc2ccnc3ccccc23)cc1 | 19% | 2 | -16% | -9 | -1% | i
CCCC(=O)N(C1CC(C)C(C#N)(C#N)C1(C#N)C#N)N(C)C (stereo not drawn) | ? | -29 | -96% | -4 | 11µM* | ?
O=S(=O)(NCCc1ccc(Cl)cc1)c1ccc(N2CCCCS2(=O)=O)cc1 | -19% | · | -9% | · | -2% | i
COc1ccc(-c2cc3ccc(O)c(CN4CCN(CCO)CC4)c3oc2=O)cc1OC | · | · | -5% | · | · | ·
Cc1cccc2sc(N(Cc3cccnc3)C(=O)C3CCCCC3)nc12 | · | · | -41% | · | 10µM* | ·
Cc1cc(C2N=C(N)Nc3nc4ccccc4n32)c(C)n1-c1ccccc1Cl (stereo not drawn) | -10% | -28 | -41% | 8 | 11µM* | i
Cc1csc(C(C)N(C)C(=O)c2cc(NC(=O)C3CCC3)c3c(c2)nc(-c2ccncc2)n3C)n1 (stereo not drawn) | · | · | · | · | · | i
CC1CCN(S(=O)(=O)c2ccc3c(c2)N(CC(=O)NCCc2ccc(Cl)cc2)C(=O)CO3)CC1 | ? | · | -24% | · | 13µM* | 28µM*
NC(Cc1cnc[nH]1)c1csc(Nc2ccc(C(F)(F)F)cn2)n1 (stereo not drawn) | -1% | -90* | -22% | -92* | 20% | i
COC(=O)[C@H](C)N(Cc1ccc(Cl)c(Cl)c1)S(=O)(=O)CCN1CCN(c2ccccc2)CC1 | -12% | 4 | -7% | 2 | 11µM* | i
Cc1ccc(N=C(NOCc2ccc(Cl)cc2Cl)c2nonc2N)c(C)c1 | -37% | 5 | -45% | 28 | 16µM* | i
O=C(CCS(=O)(=O)c1nc(-c2cccs2)cc(C(F)(F)F)n1)Nc1cc(Br)ccc1O | · | · | 6.3µM* | · | 2.5µM* | ·
O=C(NCc1nnc2n1CCN(Cc1ccccc1C(F)(F)F)CC2)c1ccncc1 | · | · | · | · | · | i
Cc1ccc(-n2nc3c(N4CCC(C(=O)NCc5ccccc5C)CC4)nnc(C)c3c2C)cc1 | ? | 10 | -95% | 0 | 18µM* | ?
CCc1ccc2[nH]c(=O)c(C3C(C#N)=C(N)Oc4c3ccc3cccnc43)cc2c1 (stereo not drawn) | ? | ? | -4% | -86* | ? | i
CCN1CSC(=S)N(Cc2ccccc2)C1 | -6% | 8 | -11% | -1 | -19% | i
CN(C)CCNc1ncnc2c1sc1nc(-c3ccccc3)c3c(c12)CCCC3 | 32µM* | -9 | 14µM* | -17 | ? | ·
CC(=O)c1ccccc1-c1ccc2c(c1)CC(CNC(=O)c1ccnc(Cl)c1)O2 (stereo not drawn) | · | · | · | · | · | i
O=C(NCCc1nnc2n1CCN(CC1CC=CCC1)CC2)c1ccc(F)cc1 (stereo not drawn) | · | · | · | · | · | i
C#CCOCCOCCOCCNc1nc(N2CCN(C(=O)CCCCCCCCCCNC(=O)[C@H](CCCCN)n3cc(CCCC(=O)O)nn3)CC2)nc(N2CCN(C(=O)CCCCCCCCCCNC(=O)[C@@H]([C@H](C)O)n3cc(C)nn3)CC2)n1 | 3% | -6 | -3% | -3 | 11µM* | i
COc1ccc(N(C)S(=O)(=O)c2ccc3c(c2)n(C)c(=O)c(=O)n3C)cc1 | -11% | · | -11% | · | 5% | i
SMILES | ATXN2 expr inh | Six1-Eya2 blk | HepG2 tox | CtBP-E1A blk | TGFb inhibitor | S2 tox
Cc1cccc(/C=C/c2nc3ccccc3c(=O)[nH]2)c1 | 4% | -4 | 3% | 7 | ? | i
COc1ccc(C)cc1NC(=O)CSc1nc(=O)n(Cc2ccccn2)c2c1CCC2 | -16% | · | -32% | · | 8.9µM* | i
OC(CNCc1ccccc1)Cn1ccc2ccccc21 (stereo not drawn) | -11% | -7 | -43% | -9 | -23% | i
COc1ccc(N2C(=O)CC(N(CCc3ccccc3)C(=O)c3ccccc3)C2=O)cc1 (stereo not drawn) | -11% | 1 | 3% | -70* | 9% | i
NC(=O)c1cccc2cc3ccccc3cc12 | -15% | 4 | 7% | · | 0% | ·
Cc1onc(-c2ccccc2)c1C(=O)NC(=S)NNC(=O)c1ccc(O)cc1O | ? | -93* | 6% | -14 | -5% | ?
NC(=O)c1cccc(Nc2nc(C(N)COCc3ccccc3)cs2)n1 (stereo not drawn) | -4% | ? | -21% | ? | -24% | i
Nc1nc(N)c2nc(-c3cccc(O)c3)c(-c3cccc(O)c3)nc2n1 | 24µM* | · | · | · | · | ·
O=C(Nc1ccc2c(c1)OCO2)Nc1ccc2c(c1)OCO2 | 12% | -3 | -12% | -12 | -2% | i
CC1=NN(c2ccc(C)c(C)c2)C(=O)/C1=C\C=C\c1ccc([N+](=O)[O-])o1 | ? | -26 | -72% | -12 | 10µM* | 3.2µM*
C=C[C@@H]1c2c(F)cccc2N(S(=O)(=O)c2ccc(C)cc2)[C@H](c2ccc(C(=O)OC)cc2)C1(C#N)C#N | -13% | -11 | -19% | 2 | ? | i
CCOC(=O)Cn1c(=O)oc2cc(S(=O)(=O)N3CCN(c4cccc(C)c4)C(C)C3)ccc21 (stereo not drawn) | · | · | -28% | · | ? | ·
CCC1=NN(C(=O)c2ccc([N+](=O)[O-])cc2)C(O)(c2ccccc2)C1 (stereo not drawn) | ? | -16 | 13µM* | -30 | ? | 28µM*
COc1ccc(C(=O)c2ccc(N3CCOCC3)c([N+](=O)[O-])c2)cc1 | -32% | -18 | -13% | -15 | -8% | ?
CCc1ccc(C2/C=C\CNC(c3ccccc3)C(=O)N2Cc2ccc(C)cc2)cc1 (stereo not drawn) | · | · | -42% | · | ? | ·
O=C(c1cnn2cccnc12)N1CCOc2ccc(C(O)C(c3ccccc3)c3ccccc3)cc2C1 (stereo not drawn) | · | · | · | · | · | i
C[C@@H](O)[C@H]1C(=O)N2C(C(=O)O)=C([C@H]3CCCO3)S[C@H]12 | 2% | · | · | · | · | i
O=C(Nc1cc(Br)ccc1O)C1CC(c2ccccc2Cl)=NO1 (stereo not drawn) | 5% | -6 | -57% | 2 | 16µM* | i
O=C1/C(=C\c2cc(Cl)c(O)c(Cl)c2)SC(=S)N1Cc1ccccc1 | ? | 28 | 11µM* | -7 | 238% | i
CCOc1ccccc1NC(=O)CN1c2ccccc2S(=O)(=O)c2ccccc21 | 1% | · | -1% | · | ? | i
O=C(CNC(=O)c1ccccc1Br)N/N=C/c1ccccc1O | ? | -65* | -35% | ? | ? | ·
O=C(Nc1ccccc1)c1ccc(-c2ccccc2C(F)(F)F)o1 | 19% | 7 | -28% | 14 | ? | ?
CCCN(CCC)CC(O)Cn1cc(/C=C/C(=O)c2ccc(OCC)cc2)c2ccccc21 (stereo not drawn) | ? | · | 13µM* | · | ? | ·

From PubChem
